# Rows were chosen to be rich in hits. Some 5% of all compounds tested hit in one or more screens of this group.
# PREPL inh = inhibitors of human prolyl oligopeptidase-like enzyme PREPL; inhibition, % at 5.96 µM; Q4J6C6; hit rate 0.68% among 320,000; recombinant PREPL, fluorescence polarization activity-based probe; AID 2751;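 note: 0% = enzyme with DMSO and 100% = wells lacking enzyme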
# CHT allo act = allosterically activates the human high affinity choline transporter; Q9GZV3; CHT-expressing cells, membrane potential dye, choline EC20; active compounds read high; LV-AA mutant CHT in HEK293 cells; B-score at 10 µM; hit rate 0.49% among 310,000; AID 488977;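 active = initial fluorescence not abnormally high and integrated response B-score, plate-corrected, over 3 SD above library mean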
# AI-2 QS modul = modulators of Vibrio harveyi AI-2 quorum sensing system. Vibrio harveyi JMH597 AI-2 luminescence/OD600 ratio, 9 h; active compounds read low; strain lacks LuxN and CqsS sensors; 0 = neutral-control median. activity change, % at 7.5 µM. hit rate 0.4% among 300,000. AID 2094; in the data active = activity change below about -75%, passing the limit was not always enough;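 note: luminescence divided by OD600 gain over 9 h not by final OD600 alone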
# ALR inh = inhibitors of human sulfhydryl oxidase ALR; AID 485317; hit rate 3.8% among 290,000; P55789; purified ALR, DTT oxidation, H2O2 HRP-luminol luminescence; inhibition, % (no concentration beside the values);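 active = mean replicate inhibition above about 79%, with every replicate also reaching it, limit read from the data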
# Target sequence (P55789 whole entry, looked up): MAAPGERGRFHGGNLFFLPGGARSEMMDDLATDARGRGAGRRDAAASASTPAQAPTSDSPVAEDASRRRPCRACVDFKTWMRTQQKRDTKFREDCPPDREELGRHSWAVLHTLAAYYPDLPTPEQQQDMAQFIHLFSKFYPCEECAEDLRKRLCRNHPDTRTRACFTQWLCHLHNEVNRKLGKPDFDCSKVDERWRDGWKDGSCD
# CHT inh = human CHT choline transport inhibition; CHT-expressing cells, membrane potential dye, choline response; active compounds read low; Q9GZV3; B-score at 10 µM; hit rate 0.86% among 310,000;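 active = B-score over 3 SD under the library average, and starting fluorescence ratio not unusually high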;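 note: choline stimulus applied at its EC90 after an EC20 pre-addition; B-score computed on integrated fluorescence ratio after choline addition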
# PREPL inh cf = human PREPL inhibition, confirmation; hit rate 67% among 2,000; AID 2803; inhibition, % at 5.96 µM; shares compounds with PREPL inh; recombinant PREPL, fluorescence polarization activity probe;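 note: 0% = protein with DMSO and 100% = wells lacking protein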
# Active calls of the source: *; i = inactive; nt = not tested or not shown. Cut-off read from the data, not from the text of the source, unless noted: active = inhibition above about 43%; inactive = the rest.
SMILES,PREPL inh,CHT allo act,AI-2 QS modul,ALR inh,CHT inh,PREPL inh cf
COc1cc(/C=N/NC(=O)CNC(=O)c2cccs2)ccc1O,-1,i,30,nt,i,nt
CCC(CO)Oc1cc(NCc2ccc(F)cc2)c2ncn(C(C)C)c2c1 (stereo unspecified),50*,nt,nt,12,nt,14
COc1ccc(NS(=O)(=O)c2ccc(N/N=C(\C)c3ccncc3)c([N+](=O)[O-])c2)cc1,58*,i,16,nt,i,49*
S=c1[nH]c(-c2ccccc2)cn1/N=C/c1ccncc1,3,i,12,56,i,nt
O=C(NCc1nc(-c2ccccc2)no1)Nc1ccc(F)cc1,-1,i,2,-7,i,nt
CC(C)[C@H](NC(=O)c1ccc([N+](=O)[O-])cc1Cl)C(=O)N1CCN(C/C=C/c2ccccc2)CC1,47*,nt,nt,-10,nt,39
O=C(C[C@H]1C/C=C\C[C@@H](Cc2ccc(F)cc2)C(=O)OC[C@H]2CCCN2C1=O)NCCO,47*,nt,nt,-3,nt,48*
N#Cc1cc([N+](=O)[O-])ccc1N1CCN(c2ccccc2O)CC1,53*,i,17,98*,i,48*
Cc1ccc(C2CC(c3ccccc3C)n3nc(N)nc3N2)cc1 (stereo unspecified),47*,i,-4,-2,i,48*
O=C(CSCCS(=O)(=O)c1ccc(Cl)cc1)Nc1ccccc1,-6,i,10,-2,i,nt
O=C(CNC(=O)N1CC(=O)Nc2ccccc21)Nc1cc(Cl)ccc1Cl,14,i,8,-17,i,nt
Cc1ccc(-n2c(SCC(=O)N(C)C3CCS(=O)(=O)C3)nc3ccccc3c2=O)c(C)c1 (stereo unspecified),53*,nt,nt,-7,nt,0
Cc1ccn2cc(CCNS(=O)(=O)c3ccc4ccccc4c3)nc2c1,-3,i,9,nt,i,nt
Cc1ccc(S(=O)(=O)NNC(=O)c2sccc2-n2cccc2)cc1,-4,i,24,51,i,nt
CC1CC(=O)c2c(cc3c(-c4c(O)cc(O)c5c(O)c6c(cc45)OC(C)CC6=O)c(O)cc(O)c3c2O)O1 (stereo unspecified),77*,i,-82*,51,i,35
COc1cccc(NC(=O)c2ccc(C(=O)c3ccccc3)o2)c1,0,i,-4,nt,i,nt
C[C@H]1CN([C@@H](C)CO)C(=O)c2cc(NC(=O)Nc3cccc4ccccc34)ccc2O[C@@H]1CN(C)Cc1ccc(-c2ccccc2)cc1,48*,nt,nt,1,nt,45*
C=C1N(C)c2cc([N+](=O)[O-])c(N)cc2C1(C)C,85*,i,18,15,i,44*
O=C1c2ccccc2-c2onc3c(N4CCN(CCO)CC4)cc(N4CCN(C(=O)c5ccco5)CC4)c1c23,45*,i,10,10,i,56*
COc1ccc(S(=O)(=O)Nc2cccc3c2O[C@H](CN(C)Cc2ccncc2)[C@@H](C)CN([C@H](C)CO)C3=O)cc1,16,nt,nt,-10,nt,nt
C#CCOCCOCCOCCNc1nc(N2CCN(C(=O)CCCCCCCCCCNC(=O)[C@@H](CCC(=O)O)n3cc(CCCCCN)nn3)CC2)nc(N2CCN(C(=O)CCCCCCCCCCNC(=O)[C@H](CO)n3cc(CCCCCN)nn3)CC2)n1,46*,i,nt,-5,i,31
CCN(CC)CCN1C(=O)c2ccccc2NC1c1ccc(N(C)C)cc1 (stereo unspecified),16,i,5,48,i,nt
CC(=O)NCCc1ccc(C(=O)CSc2nnc(C3CC3)n2C2CC2)cc1,13,nt,nt,nt,nt,nt
COc1ccccc1Nc1nc(-c2cccnc2)cs1,16,i,14,53,i,nt
COCCn1c(-c2ccc(Br)cc2)csc1=Nc1cccnc1,48*,i,-2,-24,i,50*
SMILES,PREPL inh,CHT allo act,AI-2 QS modul,ALR inh,CHT inh,PREPL inh cf
O=C(Nc1ccc(Cl)c(Cl)c1)C1C2C=CC3(O2)C1C(=O)N(CCN1CCCCC1)C3C(=O)NC1CCCCC1 (stereo unspecified),50*,i,9,-5,i,52*
C=C[C@H](Cc1ccccc1)N(Cc1ccccc1)S(=O)(=O)N(Cc1ccccc1)[C@H](C=C)Cc1ccccc1,13,nt,nt,5,nt,nt
Cc1ccc2nc(-c3ccccn3)c(NC3CCCC3)n2c1,64*,i,44,99*,i,70*
CC(=O)N(C)c1ccc(N=Nc2c(C)[nH]n(C(N)=S)c2=O)cc1,-3,i,22,nt,i,nt
O=C1NC(=S)S/C1=C/c1ccc(OC(=O)c2ccco2)cc1,65*,i,15,-3,i,69*
Cc1c(C)n(-c2ccc(Cl)cc2)c2ncnc(N)c12,9,i,11,-2,i,nt
O=C(NCCc1c[nH]c2ccccc12)C(=O)NCC(c1cccnc1)N1CCN(c2ccccc2)CC1 (stereo unspecified),52*,i,2,18,i,46*
COc1ccc(/C=N\NC(=O)c2cc(O)c(O)c(O)c2)cc1CN1CCN(c2ccc(F)cc2)CC1,54*,i,36,39,i,20
COc1cc(/C=N\Nc2nc3ccccc3[nH]2)cc(OC)c1OC,43*,i,11,99*,i,22
O=c1cc(-c2ccc(O)c(O)c2)oc2c1ccc1ccccc12,52*,nt,nt,62,nt,33
CCNC(=O)/C(C#N)=C/c1c(N2CCCCCC2)nc2ccccn2c1=O,3,i,26,nt,i,nt
O=C(NC1CCCCCCC1)c1ccccc1O,-1,i,29,nt,i,nt
CCOC(=O)C1(CCOC)CCN(Cc2nc(C(C)C)cs2)CC1,7,i,31,-9,i,nt
Cc1ccc(C(C)C)c(OCC(=O)Nc2cccc(S(=O)(=O)NC3=NCCCCC3)c2)c1,9,i,29,0,i,nt
O=C(C1=C[C@@H](c2ccc(Br)cc2)C[C@@H](OCc2ccc(CO)cc2)O1)N1CCN(Cc2ccc3c(c2)OCO3)CC1,45*,i,16,-8,i,59*
COc1cc(/C=C2/C(=N)N3C(SC)=NSC3=NC2=O)ccc1OC(=O)c1ccco1,54*,i,41,37,-6.5*,64*
CC(C)(C)[C@@H]1C=C(C(=O)N2CCN(Cc3ccc4c(c3)OCO4)CC2)O[C@H](OCc2ccc(CO)cc2)C1,25,i,20,-7,i,nt
Cc1ccc(C)c(N)c1,6,nt,nt,-9,nt,nt
CCCc1[nH][nH]c(=O)c1C(c1ccc(Cl)cc1)C(C#N)C#N (stereo unspecified),-3,i,-24,66,i,nt
